ATXN viability: Viability Counterscreen for Primary qHTS for Inhibitors of ATXN expression; S2 cells (HEK-293 line with an ATXN2-luciferase reporter) viability, CellTiter-Fluor protease fluorescence, 24 h; Potency, µM (series often up to 56.7 µM), most hits filed as cytotoxic; actives 0.49% (n = 400,000); AID 651635, 2014; note: nearly all actives have a fitted effect of over 40% in size
HepG2 viability: qHTS for Inhibitors of TGF-b: Cytotox Counterscreen; HepG2 CAGA-GFP viability, ATP luminescence, 18 h; Potency, µM (series often up to 46.1 µM), for the others: top-dose activity change, negative = cytotoxicity, usual class: cytotoxic; actives 0.76% (n = 410,000)
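CellTiter-Glo luminescence gave cytotoxicity after 18 hours at 37 degrees C. The cells were HepG2 CAGA-GFP in 1% FBS DMEM, stimulated with 500 pg/mL TGF-beta after compound addition. %Activity was normalised to no-cell wells (complete cell-killing) and DMSO (no toxicity), and curves were fitted and classified.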
DT40 TDP1 CPT: qHTS for Inhibitors of human tyrosyl-DNA phosphodiesterase 1 (TDP1): qHTS in cells in presence of CPT. Potency, µM (titrated, usually from 46.2 µM), for inactives: at the top dose activity change, negative = growth inhibition, most hits filed as inhibitors. chicken DT40 Tdp1-/-;hTDP1 cells + 20 nM CPT, ATP luminescence, 48 h. actives 12% (n = 420,000); note: % is set by controls: 0 for no effect and ±100 for the full control effect; nearly all actives have a fitted effect of over 55% in size
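Chicken DT40 Tdp1-/- cells complemented with human TDP1, 400 cells/well, exposed to compounds plus 20 nM camptothecin for at least 48 h at 37 C; viability read as ATP content by CellTiter-Glo luminescence.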
TGFb SMAD3 inh: qHTS for Inhibitors of TGF-b; Potency, µM (titrated, usually from 46.1 µM), inactives show top-dose activity, negative = inhibition, most hits filed as inhibitors; actives 1.2% (n = 410,000); HepG2 CAGA-GFP TGF-b/SMAD3 reporter, GFP fluorescence, 18 h; TGF-beta stimulated, 500 pg/mL final; note: % is set by controls: 0 for no effect and ±100 for the full control effect; nearly all actives have a fitted effect of over 65% in size
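First, reporter cells (HEPG2 CAGA-GFP) rested 2 h at 37 degrees C. Next, compounds were pinned in and TGF-beta added to 500 pg/mL final. After 18 h, GFP was imaged per cell and summed per well.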
DT40 TDP1 no CPT: qHTS for Inhibitors of human tyrosyl-DNA phosphodiesterase 1 (TDP1): qHTS in cells in absence of CPT; DT40 Tdp1-/- hTDP1 cells, no CPT, ATP luminescence, 48 h; Potency, µM (series often up to 46.2 µM), for inactives: top-dose activity change, negative = growth inhibition, hits mostly inhibitors; actives 15% (n = 420,000); note: % is set by controls: 0 for no effect and ±100 for the full control effect; nearly all actives have a fitted effect of over 55% in size
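Seeded 400 DT40-hTDP1 cells/well (vehicle DMSO, no 20 nM CPT); pinned compounds; ≥48 hr at 37 °C; CellTiter-Glo luminescence as viability measure.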
ATXN2 expr inh: Primary qHTS for Inhibitors of ATXN expression; HEK-293 ATXN2-luciferase reporter, luminescence, 24 h; Potency, µM (highest dose often 57 µM), for the others: at the highest dose activity change, negative = inhibition, usual class: inhibitors; actives 0.72% (n = 360,000); AID 1745845, 2022; note: % is set by controls: 0 for no effect and ±100 for the full control effect; nearly all actives have a fitted effect of over 55% in size
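qHTS (up to 57 uM final) was run with 24 h compound exposure of reporter cells at 37 °C. Each well was multiplexed: SteadyGlo luminescence measured ATXN2-luciferase expression after a fluorogenic Gly-Phe-AFC viability readout (25 uM final).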
* = called active by the depositor; i = inactive; ? = inconclusive; . = no result given; ! = repeats disagree; [ ] = dose if it differs, or a comment. Compounds with a hit are over-represented: about 17% of the library has one in this group of screens. Calls come from the whole dose curve; as a rule, active = well fitted curve in the direction sought with a large enough effect; inconclusive = small, poorly fitted or top-dose-only effect, or another doubt; inactive = no such curve, though single readings can be large; an effect the other way counts as inactive or inconclusive. Potency is the fitted concentration of half-maximal effect.

SMILES	ATXN viability	HepG2 viability	DT40 TDP1 CPT	TGFb SMAD3 inh	DT40 TDP1 no CPT	ATXN2 expr inh
CCOc1cc2[nH]c(=O)n(CCCCC(=O)N3CCN(c4ccccc4)CC3)c(=O)c2cc1OCC	i	1.4%	?	-0.4%	5.17µM*	1.2%
C/C(=C\c1ccc(N(C)C)cc1)[N+](=O)[O-]	.	10µM*	4.11µM*	?	4.11µM*	31.6µM*
Cc1ccc(S(=O)(=O)N(CC(=O)NCCSc2ccc(Cl)cc2)c2ccccc2C)cc1	?	-10.7%	20.6µM*	?	23.1µM*	-21.6%
COc1cc(CN2CCN(c3cc(C)ccc3C)CC2)ccc1O	?	-45.0%	7.31µM*	-15.4%	7.31µM*	-19.7%
COC(=O)[C@@]1(C)[C@H]2C(=O)N(Cc3ccccc3)C(=O)[C@H]2[C@H]2CN=C(SCc3ccc(Cl)cc3)N21	i	-20.0%	?	-15.7%	?	-4.4%
COC(=O)c1ccc(Cl)c(NC(=O)CN2CCN(Cc3ccccc3)CC2)c1	i	-3.2%	2.0%	2.7%	?	-6.3%
CCOC(=O)c1cccc(NC(=O)c2cnc(N3CCCCC3)c3ccccc23)c1	.	-21.4%	18.4µM*	?	23.1µM*	.
CN1[C@H]2CC(=O)C[C@@H]1[C@@H](O)C2	i	.	.	.	.	.
O=C1NC(=O)C(=Cc2ccc(OCCOc3ccc([N+](=O)[O-])cc3)cc2)C(=O)N1	i	-0.4%	?	5.4%	?	1.6%
CC(O)CN1CCN(CC(=O)[O-])CCN(CC(=O)[O-])CCN(CC(=O)[O-])CC1.[Gd+3] (configuration not stated)	i	.	-26.4%	.	-0.9%	7.9%
Oc1cc2c(cc1CN1CCN(c3ccccc3F)CC1)OCO2	i	-26.8%	-16.2%	3.4%	-6.5%	0.4%
O=C(Nc1cc(Cl)cc(Cl)c1)N1Cc2ccccc2-n2nncc2C1	?	-25.9%	?	0.7%	?	-23.8%
CCCN1C[C@H](C)N([C@H](c2ccc(C(=O)N(CC)CC)cc2)c2cccc(OC)c2)C[C@H]1C	.	.	-24.8%	.	2.3%	.
O=C(c1ccc2c(c1)N(Cc1ccccc1)CCS2)N1CCC2(CC1)OCCO2	i	-2.8%	-29.2%	7.7%	8.1%	-6.6%
Cc1ccc(/C=C/C(=O)C2C(=O)c3ccccc3C2=O)cc1	i	-29.7%	16.4µM*	-1.4%	?	?
CCCCCn1c(=O)c(C(=O)NC(C)c2ccccc2)c(O)c2ccccc21 (configuration not stated)	i	11.0%	?	-5.3%	20.6µM*	-16.1%
Cc1ccc(CN2C(=O)c3ccccc3Sc3ccc(C(=O)N4CCC5(CC4)OCCO5)cc32)cc1	.	-37.0%	?	?	23.1µM*	.
COc1cc2c(cc1OC)-c1c(OC)c(OC)c(C=O)c3c1[C@H](C2)N(C)CC3	.	.	-79.4%	.	?	.
C[C@H]1CCC/C=C/C2C[C@H](O)CC2[C@H](O)/C=C/C(=O)O1 (some centres not stated)	?	-27.0%	0.231µM*	0.1µM*	0.184µM*	?
CCN(CC)Cc1nccn1-c1ccc([N+](=O)[O-])cc1C(=O)c1ccccc1Cl	?	.	-83.5%	.	5.96µM*	-12.8%
COc1ccccc1-n1c(O)c(/C=C2\C=Nc3ccccc32)c(=O)[nH]c1=O	i	-36.0%	?	1.8%	?	10.0%
CCCCCl	.	.	-18.7%	.	-2.1%	.
c1cc2c(cc1N1CCOCC1)CNCc1cnnn1-2	i	0.0%	-0.5%	3.7%	-0.2%	0.2%
Cc1ccccc1-c1nn2c(=O)cc(CN3CCN(C(=O)COc4ccccc4Cl)CC3)nc2s1	?	-15.2%	18.4µM*	?	8.2µM*	?
CCC(c1nnnn1-c1ccc(OC)cc1)N1CCC2(CC1)C(=O)NCN2c1ccccc1 (configuration not stated)	?	-4.3%	?	-1.1%	10.3µM*	13.5%
SMILES	ATXN viability	HepG2 viability	DT40 TDP1 CPT	TGFb SMAD3 inh	DT40 TDP1 no CPT	ATXN2 expr inh
COC(=O)C1=C(c2ccc(Cl)c(C(F)(F)F)c2)C[C@@H]2CC[C@H]1N2C(=O)NCCOc1ccccc1	?	-23.4%	?	?	16.4µM*	?
COc1ccccc1OC(=O)Oc1ccccc1OC	i	-23.1%	-8.5%	-29.1%	?	-1.3%
CCOc1ccc(S(=O)(=O)Nc2cccc(C(=O)N3CCN(c4ccccn4)CC3)c2)cc1	?	-0.2%	13µM*	-12.3%	16.4µM*	.
COc1ccc(C(CC(C)=O)c2c(O)c3ccccc3oc2=O)cc1OC (configuration not stated)	i	1.1%	1.9%	-7.1%	-2.1%	.
C[C@H](CO)N1C[C@H](C)[C@@H](CN(C)C(=O)Oc2cccc3ccccc23)OCc2cn(nn2)CCCC1=O	i	-53.2%	?	-7.8%	-26.4%	-6.5%
COc1ccc(-n2nnnc2C(c2cccs2)N2CCC3(CC2)C(=O)NCN3c2ccccc2)cc1 (configuration not stated)	?	15.1%	?	?	16.4µM*	?
O=C(c1ccccc1)c1ccc2nc(N3CCN(c4ccc(F)cc4)CC3)c3nncn3c2c1	.	-21.2%	7.31µM*	0.0%	8.2µM*	.
CC(=O)C1CCC2C3CCC4CC(O)CCC4(C)C3CC(O)C12C (configuration not stated)	.	.	10.5%	.	-21.6%	.
